# The list is not random: actives were taken first. Their share in the collection is about 2.2%.
# TWEAK-Fn14 inh = inhibitors of TWEAK-Fn14 interaction signaling; TWEAK-stimulated Fn14 reporter cells, luciferase luminescence, 8 h; AID 1159606; inhibition, % at 10 µM; 360,000 compounds, 2% hits; in the data active means inhibition above about 50%
# LGR2 inh = Drosophila LGR2 receptor signaling inhibition; inhibition, % at 9.99 µM; HEK293 LGR2, CRE-luciferase, bursicon-stimulated, 4 h; AID 720647; 380,000 compounds, 0.35% hits;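 active means drop in luminescence signal, shown as inhibition above about 50% in the replicate tests, limit read from the data, passing the limit was not always enough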;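 further: agonist challenge used bursicon conditioned medium at about half maximal strength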
# TROY signal inh = TROY signaling inhibition. AID 1347056. 360,000 compounds, 0.98% hits. Q293 LMP1-TROYcd NF-kB luciferase reporter, 4 h. inhibition, % at 10 µM;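 active means compounds whose plate-normalised and pattern-corrected inhibition of the luciferase reporter signal at the single screening dose is 50% or more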
# HSP90 inh = inhibitors of HSP90 luciferase refolding in rabbit reticulocyte lysate | luciferase refolding luminescence, 3 h | inhibition, % at 5.6 µM | 290,000 compounds, 0.91% hits;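 active means inhibition above the screen-wide mean plus 3 SD, computed separately per campaign, cut at about 16% in these data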;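 further: inhibitors lower the luminescence because luciferase stays unfolded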
# Numbers stand for hits; – = inactive; · = no result given.
SMILES,TWEAK-Fn14 inh,LGR2 inh,TROY signal inh,HSP90 inh
CNC(=O)COC(=O)c1ccccc1C(=O)c1ccc(Cl)c([N+](=O)[O-])c1,101.0,102.4,73.8,–
C[C@@H]1CCCCO[C@H](CN(C)C(=O)Nc2ccc(C(F)(F)F)cc2)[C@H](C)CN([C@H](C)CO)C(=O)c2cc(NS(=O)(=O)c3cccs3)ccc2O1,·,–,·,·
CCOC1=C2[C@H](c3ccccc3)N(S(=O)(=O)c3ccc(C)cc3)C(C(C)(C)C)[C@H]2C(C#N)(C#N)C(C#N)(C#N)C1 (stereo partly specified),53.8,–,–,·
O=C(Oc1cccc(Nc2ncnc3ccccc23)c1)c1cccnc1,–,·,–,–
COc1ccc(-n2c(/C=C3\C(=O)N(C)c4ccccc43)nc3ccccc3c2=O)cc1,–,–,–,–
Cc1cccc(NC(=S)N/N=C/c2ccc([N+](=O)[O-])s2)c1,–,·,–,–
CC(=O)N(\C=C/C=C/C=C1\Sc2ccccc2C1=O)c1ccccc1,–,–,–,–
Cc1ccc(-c2nc(C=Nc3ccc(O)cc3)c(O)o2)cc1,64.0,–,–,–
CCOC(=O)c1sc(NC(=O)CSc2n[nH]c(-c3ccc(Cl)cc3Cl)n2)c(C#N)c1C,–,·,63.4,–
C=CC(=O)Nc1ccc(Nc2nc(NC3CCC(N(C)C)CC3)nc3c2ncn3C(C)C)cc1 (stereo unspecified),95,·,71,·
CN(C)c1ccc(N=Cc2ccco2)cc1,51,·,–,–
COCC(=O)Nc1ccc2c(c1)OC[C@@H](C)N(Cc1ccccc1F)C[C@@H](C)[C@H](OC)CN(C)C2=O,·,–,·,·
S=C(NCC1CCCO1)N1CCN(c2nc(-c3ccc(Cl)cc3)cs2)CC1 (stereo unspecified),64,–,–,–
COc1ccc(NC(=O)c2cc(-c3cc(C)cc(C)c3O)n[nH]2)cc1Cl,82,·,64,–
CC(C)C(=O)Nc1ccc2c(c1)C(=O)N(C)[C@@H]1CC[C@H](CC(=O)NCc3ccc(F)cc3)O[C@@H]1CO2,·,–,·,·
COCCN(C(=O)c1csnn1)C(C(=O)NC1CCCC1)c1ccc(C)cc1 (stereo unspecified),–,–,–,–
O=C(NCCC1=CCCCC1)c1ccc(F)cc1,54,–,–,38
COc1ccc(OC)c(-c2cc(C3CCN(c4cc(Cl)nc(N)n4)CC3)[nH]n2)c1,67,·,53,–
C[C@@H]1CN([C@@H](C)CO)C(=O)c2cc(NS(=O)(=O)c3ccc(Cl)cc3)ccc2O[C@H]1CN(C)Cc1ccc2c(c1)OCO2,·,–,·,·
COc1ccc(-c2nnc(SCC(=O)c3ccc(C)o3)o2)cc1,–,–,–,–
CCCC#Cc1ccc([C@H]2[C@@H](CO)N(S(C)(=O)=O)[C@H]2C#N)cc1,·,–,·,·
Cc1c(C(=O)N(C)C)sc2nc(-c3ccccn3)[nH]c(=O)c12,–,·,–,–
Cc1[nH]c2ccccc2c1C(c1ccccn1)N1CCCC1 (stereo unspecified),–,–,–,–
COc1ccc(N(C)C(=O)c2cc3c(s2)-c2ccc(Cl)cc2S(=O)(=O)C3)c(OC)c1,71,–,–,–
Cc1c(/C=N/NC(=O)c2cccnc2)c2ccccc2n1Cc1ccccc1,56,–,–,–
SMILES,TWEAK-Fn14 inh,LGR2 inh,TROY signal inh,HSP90 inh
COC(=O)C[C@H]1C=C[C@@H](NS(=O)(=O)c2ccccc2F)[C@H](CO)O1,·,–,·,·
CC1=C(C(=O)OCC(C)C)C(c2ccccc2Cl)NC(=O)N1C (stereo unspecified),–,–,–,–
C[C@H](CO)N1C[C@H](C)[C@@H](CN(C)Cc2ccc(Cl)c(Cl)c2)OCCCC[C@H](C)Oc2ccc(NS(=O)(=O)c3ccc(Cl)cc3)cc2C1=O,·,–,·,·
COC(=O)c1cc(=O)nc(NN=Cc2ccccc2)s1,·,–,·,·
O=C(c1cccnc1)N1C[C@H]2[C@@H](c3ccccc31)[C@H](CO)N2C(=O)Nc1ccc(F)cc1,·,–,·,·
O=C(NCc1ccco1)C1CCN(C(=O)c2cc3sccc3n2Cc2ccc(Cl)cc2)CC1,50,·,–,–
C(/C=C/c1ccccn1)=C\c1ccccc1,–,76,–,·
O=[N+]([O-])c1cc([N+](=O)[O-])c2cc3ccccc3nc2c1,92.9,–,–,–
C/C=C/c1ccc([C@H]2[C@@H](CO)N3C(=O)CN(C(=O)Nc4ccc(F)cc4)C[C@@H]23)cc1,·,–,·,·
CCCc1nnc(NC(=O)C(=O)NCCN(C)C)s1,–,–,–,–
Cc1cccc(C(=O)OC2CCOC2=O)c1O (stereo unspecified),89.0,–,–,–
COc1cc(/C=C/C(=O)N2CCC=CC2=O)cc(OC)c1OC,92,100,–,·
CC(C)C(=O)N1CCN(c2ccc(NC(=O)COc3ccccc3[N+](=O)[O-])cc2)CC1,75.5,63.5,–,–
COc1ccc(OC(=O)COc2cc(C)ccc2C)cc1,–,–,–,–
Oc1ccc(-c2cnns2)c(O)c1,63,–,–,–
CCc1ccc(-c2nn(-c3ccccc3)cc2C2SCC(=O)N2Cc2ccco2)cc1 (stereo unspecified),53,·,–,–
C[C@@H]1CN([C@@H](C)CO)C(=O)c2cc(NC(=O)NC3CCCCC3)ccc2O[C@@H](C)CCCCO[C@@H]1CN(C)S(=O)(=O)c1ccc(F)cc1,·,–,·,·
CCOC(=O)c1c(NC(=O)/C=C/C(=O)O)sc(C)c1-c1ccc(C(C)(C)C)cc1,98,–,90,–
C[C@H](CO)N1C[C@H](C)[C@H](CN(C)S(=O)(=O)c2cn(C)cn2)OCCCC[C@H](C)Oc2ccc(NC(=O)CCC(F)(F)F)cc2C1=O,·,–,·,·
CCCCOc1ccc(C(=O)Nc2ccc(N3CCN(C(C)=O)CC3)cc2)cc1,–,·,–,–
CC1(C(=O)Nc2ccc3c(c2)OCCO3)CCN1C(=O)Cc1ccc(-c2ccccc2)cc1 (stereo unspecified),74,–,–,·
CC(C)c1ccccc1-n1c(SCC(=O)N2CCc3ccccc3C2)nc2ccccc2c1=O,–,–,54,–
O=[N+]([O-])c1ccc(/C=N\NS(=O)(=O)c2ccc(F)cc2)o1,84.4,–,–,–
CCOC(=O)c1cn2nc(Oc3ccccc3)ccc2n1,–,–,–,–
CCCNC(=O)[C@H]1[C@H](CO)[C@H]2Cn3c(cccc3=O)[C@H]2N1CCC(F)(F)F,·,–,·,·
SMILES,TWEAK-Fn14 inh,LGR2 inh,TROY signal inh,HSP90 inh
O=C(C[C@@H]1CC[C@H]2[C@@H](COC[C@@H](O)CN2Cc2ccc(Cl)cc2)O1)NCCc1ccccc1,·,–,·,·
Cc1ccc(-c2nnc(SCC(=O)Nc3ccc4c(c3)oc3ccccc34)n2C)c(Cl)c1,67,·,–,–
Cc1nc(Nc2nc(CSc3nc4ccccc4[nH]3)cc(=O)[nH]2)nc2ccccc12,92,82,–,–
COc1ccc(-c2csc(NC(=O)C3=NN(c4ccccc4)C(=O)CC3)n2)cc1,88,–,–,–
COCC#Cc1cnc2c(c1)C(=O)N([C@@H](C)CO)C[C@H](C)[C@@H](CN(C)Cc1ccccc1F)O2,·,–,·,·
O=C(/C=C/c1cccc([N+](=O)[O-])c1)N1CCN(c2ccccn2)CC1,–,–,–,–
COc1ccc(NC(=O)c2cc3ccccc3oc2=O)cc1,100.3,76.4,73.7,·
CC(C)(C)C(=O)/C(=C/c1ccncc1)n1cncn1,83,79,51,–
CCC(=O)Nc1ccc2c(c1)OC[C@H](C)N(CCc1ccccc1)C[C@@H](C)[C@@H](OC)CN(C)C2=O,·,–,·,·
CC(C)C1Nc2c(O)cc(Cl)c([N+](=O)[O-])c2C2C=CCC21 (stereo unspecified),–,–,58.1,–
Cc1ccc(NC2CCCN(C(=O)C3CCCCC3)C2)cc1C (stereo unspecified),69,–,–,–
CCC(C)N=CC1=C(O)CC(c2ccccc2)CC1=O (stereo unspecified),–,–,–,–
Cn1c(=O)c2ncn(CC(=O)O)c2n(C)c1=O,–,–,52,–
CC(C)NC(=O)Nc1ccc2c(c1)C(=O)N([C@H](C)CO)C[C@@H](C)[C@H](CN(C)CC1CCCCC1)OCCCC[C@H](C)O2,·,–,·,·
